Data published in PubChem BioAssay (NCI).
Compounds without any hit were thinned out: in the full panel of roughly 83,000, 20% have a hit.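 Values shown are percent growth following 48 h exposure of cells in 96-well plates to a single concentration of compound; below 10 was considered active.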 Activity calls are given as the source filed them.

tested on: HL-60(TB) leukemia; assay: NCI-60 one-dose screen, 48 h (100 = growth as untreated, 0 = no growth, -100 = all killed); details: 10 µM unless noted

| SMILES | growth |
| --- | --- |
| COc1ccc(NC(=O)c2ccc(C(F)(F)F)nc2Nc2ccc(Cl)cc2C)cc1Cl | 4.78% (active) |
| CCOC(=O)CC1CSC(N/N=C(/C)c2cccc(C(F)(F)F)c2)=N1 (stereo not given) | 101% (inactive) |
| CC[n+]1c(/C=C/C=C2\N(C)c3ccccc3C2(C)C)sc2ccccc21 | -30.3% (active) |
| N#Cc1cc(-c2ccnc(Nc3ccc(NC(=O)CCl)cc3)n2)ccc1N1CCCC1 | -49.2% (active) |
| C=C1C(=O)O[C@H]2[C@H]1CC/C(Cn1cc(-c3cccc(Cl)c3)nn1)=C\CC[C@@]1(C)O[C@@H]21 | -24.9% (active) |
| C#CC[C@@H]1C[C@]2(C)[C@H]3CC[C@@H]4[C@H]5C(C(=C)C)CC[C@]5(C(=O)NCCCCN)CC[C@@]4(C)[C@]3(C)CC[C@H]2C(C)(C)[C@H]1OC(C)=O (stereo not given in full) | -38.3% (active) |
| CNC(=O)c1cc(Oc2ccc3nc(NC(=O)Nc4ccc(C(F)(F)F)cc4)sc3c2)ccn1 | 120% (inactive) |
| NS(=O)(=O)c1ccc(Nc2nc3n[nH]c(Nc4ccccc4)c3c(=O)[nH]2)cc1 | 101% (inactive) |
| C=C[C@@]1(C)CC(=O)[C@@H](C(C)(C)c2cn(C)c3ccc(Br)cc23)C[C@@H]1O[Si](C)(C)C(C)(C)C | 106% (inactive) |
| CC(=O)CC(c1cccs1)c1c(-c2ccccc2)[nH]c2ccccc12 (stereo not given) | 99.8% (inactive) |
| COc1ccc(Nc2cc(C)nc(N3CCN(c4ccnc5cc(Cl)ccc45)CC3)n2)cc1 | 2.43% (active) |
| COc1ccc(C(=O)c2cc(F)c(F)c(OC)c2F)cc1OC(=O)CCl | 11.7% (inactive) |
| CN1CCN(c2ccc(Nc3ncc(Cl)c(NC[C@@H]4CCCO4)n3)cc2)CC1 | -6.65% (active) |
| NC(=O)c1c(NC(=O)c2ccc(C(F)(F)F)cc2Cl)sc2c1CCC(=O)C2 | -12.9% (active) |
| O=c1cc(Cl)nc2ccccn12 | 92.9% (inactive) |
| S=c1nc2oc(-c3ccccc3)c(-c3ccccc3)c2c(/N=C\c2ccco2)[nH]1 | 87.2% (inactive) |
| O=C(c1ccccc1)N1N=C(c2ccc(-n3ccc(C(F)(F)F)n3)c(F)c2)CC1c1ccc[nH]1 (stereo not given) | 101% (inactive) |
| ClC1C2CC(c3ccccc32)C1Cl (stereo not given) | 131% (inactive) |
| CC(C)C(C(=O)NCCN1CCOCC1)N1C(=O)/C(=C/c2ccc(Br)cc2)SC1=S (stereo not given) | 101% (inactive) |
| CCC(=O)Oc1c(C)cc(O)c2ccccc12 | 68.8% (inactive) |

| SMILES | growth |
| --- | --- |
| O=C(O)c1ccccc1Nc1cccc(S(F)(F)(F)(F)F)c1 | 96.9% (inactive) |
| COc1ccc(/C=C/C(=O)c2ccc(Nc3ncnc4ccccc34)cc2)cc1OC | 75.6% (inactive) |
| C/C(=C(/c1ccc(Cl)cc1)c1ccc(OCCCN(C)C)cc1)c1ccc(Cl)cc1 | 72.9% (inactive) |
| CN1NC(c2ccccc2)NN(C)C1=O | 105% (inactive) |
| O=C(CCl)N1c2ccccc2Sc2c1ccc1ccccc21 | 62.7% (inactive) |
| CC(=O)n1c2ccccc2c2ccccc21 | 104% (inactive) |
| Cc1cc(=O)[nH]c(/C(=N/Nc2ccccc2)C(=O)c2ccc(Cl)cc2)n1 | 50.7% (inactive) |
| CS(=O)(=O)c1ccc(Cl)c([N+](=O)[O-])c1 | 14% (inactive) |
| COc1ccc2[nH]c(O)c(/C=c3/cc4c(c(-c5cc(OC)c(OC)c(OC)c5)n3)=Nc3ccccc3-4)c2c1 | 58.8% (inactive) |
| COc1ccc2nc3ccccc3c(NCCNCC(C)O)c2c1 (stereo not given) | 14.2% (inactive) |
| CCOc1ccccc1C(=O)N1CCN(c2cc(Cl)cc(Cl)c2)CC1 | -59% (active) |
| Cc1ccc(OCCCCCCNCCO)c(C)c1 | -3.98% (active) |
| COc1cc(Cl)cc(-c2nn(-c3cccc(NC(=O)Nc4cc(C(F)(F)F)cc(C(F)(F)F)c4)c3)cc2-c2ccncc2)c1 | -20.1% (active) |
| Cc1ccc(CNc2ccc3nc(CCC4CCCCC4)[nH]c3c2)cc1 | 14.8% (inactive) |
| C=C(Cl)COC(=O)C(C)(C)O | 103% (inactive) |
| Cc1ccc2c(c1)n([O-])c1cc(Cl)ccc1[n+]2=O | 67.8% (inactive) |
| Clc1ccc(/C=C2\CCCC3C2=Nc2ccccc2NC3c2ccc(Cl)cc2)cc1 (stereo not given) | 73.9% (inactive) |
| Oc1ccc(/C=N/Nc2nc3ccccc3s2)c(O)c1 | 0.859% (active) |
| N#CC1CCc2c(c(-c3ccc4nc(N)sc4c3)nc3ccc4[nH]ncc4c23)C1 (stereo not given) | 34.9% (inactive) |
| C(=N\Nc1ccccn1)/c1ccccn1 | 12.3% (inactive) |
